Source: PubChem
IL1B secr inh – inflammasome signaling inhibition, IL-1 beta readout | THP-1 LPS/ATP IL-1B secretion, AlphaLISA, 16 h; active compounds read low | activity change, % at 57.5 µM | 4.7% of 360,000 active; in the data active = activity change below about -50%; inconclusive = mostly about -30% to -49%; also: % is scaled to controls: 0 for no effect and ±100 for the full control effect
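THP-1 cells pretreated 1 hr with compounds (up to 57.5 uM final), then stimulated with LPS (250 ng/mL final) plus ATP (1.25 mM final); secreted IL-1B measured by AlphaLISA after 16 hr, decreased signal indicating inhibition.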
TDP1 cell noCPT – qHTS for Inhibitors of human tyrosyl-DNA phosphodiesterase 1 (TDP1): qHTS in cells in absence of CPT; DT40 Tdp1-/- hTDP1 cells, no CPT, ATP luminescence, 48 h; Potency, µM (doses to about 46.2 µM), for inactives: at the highest dose activity change, negative = growth inhibition, most hits filed as inhibitors; 15% of 420,000 active; also: potency is read from the fitted curve at half-maximal effect; % is scaled to controls: 0 for no effect and ±100 for the full control effect; nearly all actives have a fitted effect of over 55% in size
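Growth of hTDP1-complemented DT40 Tdp1-knockout cells is measured by ATP luminescence after at least 48 hr compound exposure at 37 °C, with DMSO substituting for the 20 nM CPT used in the parallel screen.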
TGFb SMAD3 inh – TGF-b pathway inhibition; 1.2% of 410,000 active; Potency, µM (titrated, usually from 46.1 µM), for the others: top-dose activity, negative = inhibition, hits mostly inhibitors; HepG2 CAGA-GFP TGF-b/SMAD3 reporter, GFP fluorescence, 18 h; TGF-beta stimulated, 500 pg/mL final; AID 588855; also: potency is read from the fitted curve at half-maximal effect; % is scaled to controls: 0 for no effect and ±100 for the full control effect; nearly all actives have a fitted effect of over 65% in size
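HEPG2 CAGA-GFP reporter cells (1000/well, DMEM with 1% FBS) received compounds, then recombinant TGF-beta at 500 pg/mL final for 18 hours at 37 degrees C. Per-cell GFP summed per well was normalised to unstimulated and stimulated DMSO controls before curve fitting.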
TDP1 block – blocks human tyrosyl-DNA phosphodiesterase 1 | recombinant TDP1, AlphaScreen DNA substrate cleavage | Potency, µM (highest dose often 130 µM), inactives show top-dose activity change, negative = inhibition, most hits filed as inhibitors | 0.28% of 350,000 active | AID 485290; also: potency is read from the fitted curve at half-maximal effect; % is scaled to controls: 0 for no effect and ±100 for the full control effect; nearly all actives have a fitted effect of over 40% in size
Target sequence (Q9NUW8 whole entry, looked up): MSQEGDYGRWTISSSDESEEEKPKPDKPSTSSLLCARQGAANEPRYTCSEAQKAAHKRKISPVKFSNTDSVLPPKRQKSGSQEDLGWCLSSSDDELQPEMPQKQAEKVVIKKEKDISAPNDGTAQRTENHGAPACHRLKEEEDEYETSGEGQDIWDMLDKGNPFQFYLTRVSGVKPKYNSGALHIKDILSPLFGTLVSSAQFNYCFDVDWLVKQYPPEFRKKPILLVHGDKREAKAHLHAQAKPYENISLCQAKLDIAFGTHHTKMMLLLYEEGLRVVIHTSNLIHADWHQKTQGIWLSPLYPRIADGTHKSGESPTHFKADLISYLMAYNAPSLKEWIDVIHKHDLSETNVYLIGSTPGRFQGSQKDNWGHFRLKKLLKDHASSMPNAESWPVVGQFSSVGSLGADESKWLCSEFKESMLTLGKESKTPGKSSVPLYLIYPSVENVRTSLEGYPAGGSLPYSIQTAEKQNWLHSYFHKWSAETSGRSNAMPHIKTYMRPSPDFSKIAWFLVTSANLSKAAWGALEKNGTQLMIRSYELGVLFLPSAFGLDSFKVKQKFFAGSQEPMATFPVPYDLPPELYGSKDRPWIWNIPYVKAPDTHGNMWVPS
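Tdp1 1 nM final; 15 min RT w/ cpd; substrate 15 nM, 5 min; beads 10 ug/ml, 10 min; AlphaScreen read. Neg ctrl: no enzyme.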
HepG2 viability – counter-screen for TGF-b inhibitors: cytotoxicity in HepG2 cells; 0.76% of 410,000 active; AID 588856; Potency, µM (doses to about 46.1 µM), for the others: at the highest dose activity change, negative = cytotoxicity, hits mostly cytotoxic; HepG2 CAGA-GFP viability, ATP luminescence, 18 h; also: potency is read from the fitted curve at half-maximal effect
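HepG2 CAGA-GFP cells (1000/well, DMEM with 1% FBS) received compound, then TGF-beta at 500 pg/mL final, and were incubated 18 hours at 37 degrees C. Viability was read by CellTiter-Glo luminescence. Media-only wells were set as complete cell-killing and DMSO as no toxicity.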
TDP1 cell CPT – growth inhibition of DT40 Tdp1-/-;hTDP1 cells with camptothecin (screen for TDP1 inhibitors). chicken DT40 Tdp1-/-;hTDP1 cells + 20 nM CPT, ATP luminescence, 48 h. Potency, µM (top dose mostly 46.2 µM), for the others: top-dose activity change, negative = growth inhibition, hits mostly inhibitors. 12% of 420,000 active; also: potency is read from the fitted curve at half-maximal effect; % is scaled to controls: 0 for no effect and ±100 for the full control effect; nearly all actives have a fitted effect of over 55% in size
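Cell growth measured by CellTiter-Glo luminescence after a minimum 48 h, 37 C compound exposure with 20 nM CPT in Tdp1-knockout DT40 cells stably expressing hTDP1, seeded 400/well; qHTS titration format.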
Active calls of the source: *; [ ] = another dose, or the depositor's remark. An excerpt weighted towards active compounds, which were near 19% of everything screened. Unless noted, calls follow the shape of the dose curve; as a rule, active = well fitted curve in the direction sought with a large enough effect; inconclusive = small, poorly fitted or top-dose-only effect, or another doubt; inactive = no such curve, though single readings can be large; an effect the other way counts as inactive or inconclusive.

For COCCNC(=O)c1ccc2c(c1)N(Cc1c(F)cccc1Cl)C(=O)c1ccccc1S2 the results were TDP1 cell noCPT 21µM*, TGFb SMAD3 inh inconclusive, TDP1 block 2%, HepG2 viability -18% and TDP1 cell CPT -27%.
`CCCOc1ccccc1C(=O)Nc1nc2c(s1)CCCC2` gave TDP1 cell noCPT 18µM*, TGFb SMAD3 inh 0%, TDP1 block 2%, HepG2 viability -20% and TDP1 cell CPT 21µM*.
Screening Cc1ccc2[nH]c(CSc3nnc(NC(=O)COc4ccccc4F)s3)cc(=O)c2c1 returned TDP1 cell noCPT inconclusive, TGFb SMAD3 inh inconclusive, TDP1 block -5%, HepG2 viability -10% and TDP1 cell CPT inconclusive.
For COc1ccc(S(=O)(=O)N(C)C)cc1NCC(=O)Nc1ccc(Br)c(C)c1 the results were IL1B secr inh 2, TDP1 cell noCPT 18µM*, TGFb SMAD3 inh -3%, TDP1 block 5%, HepG2 viability 2% and TDP1 cell CPT inconclusive.
`O=C(Nc1nnc(-c2ccco2)o1)c1ccc2ccccc2c1` gave IL1B secr inh -2, TDP1 cell noCPT 21µM*, TGFb SMAD3 inh inconclusive, TDP1 block 8%, HepG2 viability -8% and TDP1 cell CPT inconclusive.
For COc1ccc(C(=O)Nc2ccc(-c3nc4ncccc4o3)cc2)cc1 the results were TDP1 cell noCPT -2%, TGFb SMAD3 inh 24%, HepG2 viability 4% and TDP1 cell CPT -14%.
CC(=O)OCC(NC(=O)C(CCCCNC(=O)OCc1ccccc1)NC(=O)OC(C)(C)C)C1OC(n2cc(F)c(=O)[nH]c2=O)C(OC(C)=O)C1OC(C)=O (centres undefined) was read as TGFb SMAD3 inh 7%, TDP1 block 9% and HepG2 viability -1%.
Nc1nonc1-c1nc2ccccc2n1CC(=O)Nc1cccc(C(F)(F)F)c1 was read as TDP1 cell noCPT 13µM*, TGFb SMAD3 inh 9%, TDP1 block 0%, HepG2 viability -41% and TDP1 cell CPT inconclusive.
`COc1ccc(CNC(=S)Nc2ccc(Br)cc2)cc1` gave IL1B secr inh 21, TDP1 cell noCPT 18µM*, TGFb SMAD3 inh inconclusive, HepG2 viability -22% and TDP1 cell CPT inconclusive.
For Cc1cccc(C)c1NC(=O)CN(Cc1ccccc1)Cc1ccccc1 the results were IL1B secr inh -1, TDP1 cell noCPT 21µM*, TGFb SMAD3 inh inconclusive, HepG2 viability -41% and TDP1 cell CPT inconclusive.
`COc1ccc(/C=C2\N=C3CCCCCN3C2=O)cc1` gave IL1B secr inh -9, TDP1 cell noCPT -5%, TGFb SMAD3 inh inconclusive, TDP1 block 2%, HepG2 viability 9% and TDP1 cell CPT 5%.
`COc1ccc(C)cc1N(C(=O)c1ccccc1F)c1nc2ccccc2s1` gave IL1B secr inh 8, TDP1 cell noCPT 18µM*, TGFb SMAD3 inh -1%, TDP1 block 8%, HepG2 viability -5% and TDP1 cell CPT inconclusive.
`CCN(CC)c1ccc(/C=C2/SC(=O)N(C(C)C)C2=O)o1` gave IL1B secr inh -94*, TDP1 cell noCPT 2.3µM*, TGFb SMAD3 inh 142%, TDP1 block 0%, HepG2 viability -111% and TDP1 cell CPT -91%.
Cc1nc(P(=O)(c2ccccc2)c2ccccc2)c(N2CCOCC2)o1 was read as IL1B secr inh -19, TDP1 cell noCPT 0%, TGFb SMAD3 inh -5%, TDP1 block -8%, HepG2 viability 0% and TDP1 cell CPT -11%.
